ChEMBL document CHEMBL1961873, “Compounds: GSK PKIS; Assays: Nanosyn kinase panel” (2012)

Assays:
[1] = molecular target: Tyrosine-protein kinase Fer (Homo sapiens) (UniProt P16591); conditions: at 1 µM
[2] = molecular target: Tyrosine-protein kinase Fes/Fps (Homo sapiens) (UniProt P07332); conditions: at 0.1 µM
[3] = molecular target: Tyrosine-protein kinase Fes/Fps (Homo sapiens) (UniProt P07332); conditions: at 1 µM
[4] = molecular target: Fibroblast growth factor receptor 1 (Homo sapiens) (UniProt P11362); conditions: at 0.1 µM
[5] = molecular target: Fibroblast growth factor receptor 1 (Homo sapiens) (UniProt P11362); conditions: at 1 µM
[6] = molecular target: Fibroblast growth factor receptor 2 (Homo sapiens) (UniProt P21802); conditions: at 0.1 µM
[7] = molecular target: Fibroblast growth factor receptor 2 (Homo sapiens) (UniProt P21802); conditions: at 1 µM
[8] = molecular target: Fibroblast growth factor receptor 3 (Homo sapiens) (UniProt P22607); conditions: at 0.1 µM
[9] = molecular target: Fibroblast growth factor receptor 3 (Homo sapiens) (UniProt P22607); conditions: at 1 µM
[10] = molecular target: Fibroblast growth factor receptor 4 (Homo sapiens) (UniProt P22455); conditions: at 0.1 µM
[11] = molecular target: Fibroblast growth factor receptor 4 (Homo sapiens) (UniProt P22455); conditions: at 1 µM
[12] = molecular target: Tyrosine-protein kinase Fgr (Homo sapiens) (UniProt P09769); conditions: at 0.1 µM
[13] = molecular target: Tyrosine-protein kinase Fgr (Homo sapiens) (UniProt P09769); conditions: at 1 µM
[14] = molecular target: Vascular endothelial growth factor receptor 1 (Homo sapiens) (UniProt P17948); conditions: at 0.1 µM
[15] = molecular target: Vascular endothelial growth factor receptor 1 (Homo sapiens) (UniProt P17948); conditions: at 1 µM
[16] = molecular target: Receptor-type tyrosine-protein kinase FLT3 (Homo sapiens) (UniProt P36888); conditions: at 0.1 µM
[17] = molecular target: Receptor-type tyrosine-protein kinase FLT3 (Homo sapiens) (UniProt P36888); conditions: at 1 µM
[18] = test system: T1, Receptor-type tyrosine-protein kinase FLT3 (Homo sapiens), P36888 [D835Y]; conditions: at 0.1 µM
T1 sequence (whole entry): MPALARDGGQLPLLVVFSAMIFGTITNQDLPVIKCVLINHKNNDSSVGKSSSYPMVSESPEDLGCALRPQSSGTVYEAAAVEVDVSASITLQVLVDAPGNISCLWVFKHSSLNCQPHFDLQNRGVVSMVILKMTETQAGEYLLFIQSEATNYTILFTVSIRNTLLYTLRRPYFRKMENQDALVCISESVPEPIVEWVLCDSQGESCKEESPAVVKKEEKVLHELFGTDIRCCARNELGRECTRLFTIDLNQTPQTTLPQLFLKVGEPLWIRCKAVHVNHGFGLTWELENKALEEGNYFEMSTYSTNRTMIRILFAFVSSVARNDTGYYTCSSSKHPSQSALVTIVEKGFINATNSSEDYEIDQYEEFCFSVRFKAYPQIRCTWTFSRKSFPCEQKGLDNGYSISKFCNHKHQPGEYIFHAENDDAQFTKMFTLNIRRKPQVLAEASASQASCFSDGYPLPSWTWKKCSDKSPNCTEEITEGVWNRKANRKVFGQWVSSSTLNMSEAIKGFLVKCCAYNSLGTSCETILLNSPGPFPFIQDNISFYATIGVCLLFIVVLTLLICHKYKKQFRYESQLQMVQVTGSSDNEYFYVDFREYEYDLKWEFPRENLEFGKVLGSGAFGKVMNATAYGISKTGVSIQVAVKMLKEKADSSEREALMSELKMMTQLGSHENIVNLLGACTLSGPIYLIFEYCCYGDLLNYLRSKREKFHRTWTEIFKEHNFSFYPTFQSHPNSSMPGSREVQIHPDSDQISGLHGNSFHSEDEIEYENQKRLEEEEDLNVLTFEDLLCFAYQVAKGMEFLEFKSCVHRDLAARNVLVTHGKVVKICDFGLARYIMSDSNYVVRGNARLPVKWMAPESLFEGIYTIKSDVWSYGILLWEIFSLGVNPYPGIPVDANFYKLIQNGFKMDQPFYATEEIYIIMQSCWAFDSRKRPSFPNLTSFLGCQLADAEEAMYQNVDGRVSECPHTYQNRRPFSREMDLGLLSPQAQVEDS

[19] = molecular target: Non-receptor tyrosine-protein kinase TYK2 (Homo sapiens) (UniProt P29597); conditions: at 1 µM;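 note: values are mean percent inhibition of TYK2 kinase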
[20] = molecular target: T2, Tyrosine-protein kinase receptor TYRO3 (Homo sapiens) (UniProt Q06418); conditions: at 0.1 µM;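 note: reported percentages are averaged inhibition values of TYRO3 kinase activity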
T2 sequence (whole entry): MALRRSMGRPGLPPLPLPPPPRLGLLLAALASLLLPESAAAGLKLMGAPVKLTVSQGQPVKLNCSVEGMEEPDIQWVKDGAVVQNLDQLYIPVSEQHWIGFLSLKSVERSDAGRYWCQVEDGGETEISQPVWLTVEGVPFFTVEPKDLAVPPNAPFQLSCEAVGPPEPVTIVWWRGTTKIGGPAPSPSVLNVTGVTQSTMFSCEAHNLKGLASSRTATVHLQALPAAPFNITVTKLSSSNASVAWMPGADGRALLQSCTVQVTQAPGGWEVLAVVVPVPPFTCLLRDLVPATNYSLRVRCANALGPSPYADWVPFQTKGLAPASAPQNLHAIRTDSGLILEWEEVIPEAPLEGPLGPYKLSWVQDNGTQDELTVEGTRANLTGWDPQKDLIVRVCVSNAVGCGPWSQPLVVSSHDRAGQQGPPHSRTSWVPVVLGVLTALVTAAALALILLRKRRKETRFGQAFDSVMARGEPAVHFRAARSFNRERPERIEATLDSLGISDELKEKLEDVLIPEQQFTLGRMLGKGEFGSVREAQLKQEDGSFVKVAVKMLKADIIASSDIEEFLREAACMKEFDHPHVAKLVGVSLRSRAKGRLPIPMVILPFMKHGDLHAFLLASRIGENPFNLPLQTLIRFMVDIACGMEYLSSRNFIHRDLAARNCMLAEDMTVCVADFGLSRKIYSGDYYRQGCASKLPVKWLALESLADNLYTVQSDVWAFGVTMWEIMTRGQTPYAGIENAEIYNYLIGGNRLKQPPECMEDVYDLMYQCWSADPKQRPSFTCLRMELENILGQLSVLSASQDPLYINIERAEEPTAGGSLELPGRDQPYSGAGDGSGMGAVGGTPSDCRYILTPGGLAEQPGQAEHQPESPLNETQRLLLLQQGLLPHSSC

Sequence of Vascular endothelial growth factor receptor 1 (Homo sapiens) (P17948 whole entry): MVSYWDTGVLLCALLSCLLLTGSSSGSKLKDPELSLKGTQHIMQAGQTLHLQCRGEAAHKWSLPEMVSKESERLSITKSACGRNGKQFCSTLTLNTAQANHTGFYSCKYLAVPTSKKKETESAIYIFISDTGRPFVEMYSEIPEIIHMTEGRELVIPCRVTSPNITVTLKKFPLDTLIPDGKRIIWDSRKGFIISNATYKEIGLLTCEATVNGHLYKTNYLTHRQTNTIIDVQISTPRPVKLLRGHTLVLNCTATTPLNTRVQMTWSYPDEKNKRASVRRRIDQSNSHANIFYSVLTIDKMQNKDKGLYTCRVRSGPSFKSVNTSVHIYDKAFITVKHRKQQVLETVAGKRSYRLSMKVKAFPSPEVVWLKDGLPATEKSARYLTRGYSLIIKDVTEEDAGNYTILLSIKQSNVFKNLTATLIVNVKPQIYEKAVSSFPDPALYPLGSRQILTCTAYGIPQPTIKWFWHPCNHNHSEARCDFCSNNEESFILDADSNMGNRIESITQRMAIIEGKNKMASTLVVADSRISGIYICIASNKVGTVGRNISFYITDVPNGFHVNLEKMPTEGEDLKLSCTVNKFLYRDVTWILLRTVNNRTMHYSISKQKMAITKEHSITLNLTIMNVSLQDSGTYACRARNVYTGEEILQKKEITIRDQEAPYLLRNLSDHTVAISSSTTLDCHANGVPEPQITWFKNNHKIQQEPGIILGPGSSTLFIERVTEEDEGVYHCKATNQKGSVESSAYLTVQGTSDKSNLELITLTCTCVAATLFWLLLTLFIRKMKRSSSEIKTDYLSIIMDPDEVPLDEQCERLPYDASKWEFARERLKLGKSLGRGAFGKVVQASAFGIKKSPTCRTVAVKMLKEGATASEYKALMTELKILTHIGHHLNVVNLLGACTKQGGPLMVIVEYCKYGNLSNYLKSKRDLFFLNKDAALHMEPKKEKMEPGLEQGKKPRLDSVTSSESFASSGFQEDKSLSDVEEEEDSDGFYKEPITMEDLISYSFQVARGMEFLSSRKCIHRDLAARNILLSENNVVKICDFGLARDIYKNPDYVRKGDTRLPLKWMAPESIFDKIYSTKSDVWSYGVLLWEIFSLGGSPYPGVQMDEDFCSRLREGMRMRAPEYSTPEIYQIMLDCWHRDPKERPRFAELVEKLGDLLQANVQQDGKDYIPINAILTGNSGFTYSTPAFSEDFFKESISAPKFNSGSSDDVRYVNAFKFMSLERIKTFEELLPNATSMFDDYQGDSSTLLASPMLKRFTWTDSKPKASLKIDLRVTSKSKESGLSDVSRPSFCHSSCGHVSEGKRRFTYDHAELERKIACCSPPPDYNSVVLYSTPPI
Sequence of Fibroblast growth factor receptor 4 (Homo sapiens) (P22455 22-802 limits assumed): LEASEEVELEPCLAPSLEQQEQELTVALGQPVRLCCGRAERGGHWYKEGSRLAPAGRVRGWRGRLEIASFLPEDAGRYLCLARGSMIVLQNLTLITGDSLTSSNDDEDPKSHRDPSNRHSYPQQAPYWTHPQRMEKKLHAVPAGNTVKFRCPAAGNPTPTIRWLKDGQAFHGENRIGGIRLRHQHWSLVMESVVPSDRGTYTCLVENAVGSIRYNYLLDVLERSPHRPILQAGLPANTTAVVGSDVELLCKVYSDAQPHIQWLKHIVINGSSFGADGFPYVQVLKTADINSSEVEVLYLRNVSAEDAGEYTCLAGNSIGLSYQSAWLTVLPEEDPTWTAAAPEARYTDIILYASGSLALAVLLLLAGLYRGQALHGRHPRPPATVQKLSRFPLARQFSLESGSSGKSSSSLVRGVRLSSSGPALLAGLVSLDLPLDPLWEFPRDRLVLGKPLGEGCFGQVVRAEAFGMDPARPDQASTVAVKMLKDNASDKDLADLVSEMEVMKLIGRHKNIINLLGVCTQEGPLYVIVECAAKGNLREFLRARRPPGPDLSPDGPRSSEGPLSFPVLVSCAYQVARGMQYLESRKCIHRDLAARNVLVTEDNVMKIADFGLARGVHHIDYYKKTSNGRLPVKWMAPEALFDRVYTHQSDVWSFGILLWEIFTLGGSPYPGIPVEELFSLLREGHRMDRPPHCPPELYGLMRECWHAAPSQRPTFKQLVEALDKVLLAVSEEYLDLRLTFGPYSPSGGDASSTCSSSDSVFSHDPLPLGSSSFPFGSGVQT
Sequence of Tyrosine-protein kinase Fer (Homo sapiens) (P16591 whole entry, looked up): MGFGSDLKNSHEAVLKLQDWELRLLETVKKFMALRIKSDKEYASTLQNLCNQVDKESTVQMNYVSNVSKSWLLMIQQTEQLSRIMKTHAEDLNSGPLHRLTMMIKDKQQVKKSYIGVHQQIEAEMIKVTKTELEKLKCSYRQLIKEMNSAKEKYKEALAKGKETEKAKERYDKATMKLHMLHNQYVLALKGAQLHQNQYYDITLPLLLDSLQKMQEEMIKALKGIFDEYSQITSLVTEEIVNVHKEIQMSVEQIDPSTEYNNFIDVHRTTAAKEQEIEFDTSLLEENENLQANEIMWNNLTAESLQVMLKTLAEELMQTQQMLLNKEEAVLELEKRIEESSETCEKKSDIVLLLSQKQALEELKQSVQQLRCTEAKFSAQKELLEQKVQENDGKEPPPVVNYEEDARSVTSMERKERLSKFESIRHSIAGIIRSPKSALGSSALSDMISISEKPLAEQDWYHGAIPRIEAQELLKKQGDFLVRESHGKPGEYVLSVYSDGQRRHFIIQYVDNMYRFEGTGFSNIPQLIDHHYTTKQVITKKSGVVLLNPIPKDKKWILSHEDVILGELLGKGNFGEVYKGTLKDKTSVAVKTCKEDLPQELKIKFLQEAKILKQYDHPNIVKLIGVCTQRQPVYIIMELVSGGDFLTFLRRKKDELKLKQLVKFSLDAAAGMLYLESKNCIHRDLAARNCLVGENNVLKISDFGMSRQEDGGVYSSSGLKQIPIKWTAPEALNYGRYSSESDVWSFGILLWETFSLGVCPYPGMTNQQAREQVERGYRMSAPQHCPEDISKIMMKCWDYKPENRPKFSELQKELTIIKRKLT
Sequence of Non-receptor tyrosine-protein kinase TYK2 (Homo sapiens) (P29597 whole entry): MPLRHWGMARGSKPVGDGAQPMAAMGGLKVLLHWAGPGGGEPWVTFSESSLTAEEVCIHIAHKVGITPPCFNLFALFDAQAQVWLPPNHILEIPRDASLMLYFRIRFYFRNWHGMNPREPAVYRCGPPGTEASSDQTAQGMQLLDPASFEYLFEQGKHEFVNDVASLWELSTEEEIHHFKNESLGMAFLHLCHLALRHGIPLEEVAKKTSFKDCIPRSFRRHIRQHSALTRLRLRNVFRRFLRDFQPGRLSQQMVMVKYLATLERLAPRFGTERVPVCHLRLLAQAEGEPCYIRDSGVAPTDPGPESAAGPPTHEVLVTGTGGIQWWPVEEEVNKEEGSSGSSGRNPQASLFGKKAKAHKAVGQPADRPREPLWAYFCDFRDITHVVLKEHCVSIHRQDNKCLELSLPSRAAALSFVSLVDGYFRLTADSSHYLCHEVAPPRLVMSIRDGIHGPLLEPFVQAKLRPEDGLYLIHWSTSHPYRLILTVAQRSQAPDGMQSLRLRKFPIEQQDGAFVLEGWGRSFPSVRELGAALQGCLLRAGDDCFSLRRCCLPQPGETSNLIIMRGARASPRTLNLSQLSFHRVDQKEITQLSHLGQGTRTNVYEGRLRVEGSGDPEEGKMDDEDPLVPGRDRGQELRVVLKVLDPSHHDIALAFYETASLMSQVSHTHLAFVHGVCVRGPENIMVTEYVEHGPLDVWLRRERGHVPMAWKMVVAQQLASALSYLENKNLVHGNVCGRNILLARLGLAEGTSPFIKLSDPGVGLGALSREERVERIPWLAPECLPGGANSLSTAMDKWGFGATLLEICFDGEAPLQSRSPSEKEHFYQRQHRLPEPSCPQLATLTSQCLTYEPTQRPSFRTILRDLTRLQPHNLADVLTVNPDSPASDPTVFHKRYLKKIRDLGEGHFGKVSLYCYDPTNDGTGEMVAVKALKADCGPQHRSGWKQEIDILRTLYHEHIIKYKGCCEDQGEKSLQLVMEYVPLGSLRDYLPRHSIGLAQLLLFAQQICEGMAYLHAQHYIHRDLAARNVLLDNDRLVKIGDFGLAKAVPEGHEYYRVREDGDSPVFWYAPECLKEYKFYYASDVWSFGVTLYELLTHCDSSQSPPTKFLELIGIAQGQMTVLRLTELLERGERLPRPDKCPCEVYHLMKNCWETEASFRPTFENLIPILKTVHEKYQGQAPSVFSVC
Sequence of Fibroblast growth factor receptor 2 (Homo sapiens) (P21802 22-821 limits assumed): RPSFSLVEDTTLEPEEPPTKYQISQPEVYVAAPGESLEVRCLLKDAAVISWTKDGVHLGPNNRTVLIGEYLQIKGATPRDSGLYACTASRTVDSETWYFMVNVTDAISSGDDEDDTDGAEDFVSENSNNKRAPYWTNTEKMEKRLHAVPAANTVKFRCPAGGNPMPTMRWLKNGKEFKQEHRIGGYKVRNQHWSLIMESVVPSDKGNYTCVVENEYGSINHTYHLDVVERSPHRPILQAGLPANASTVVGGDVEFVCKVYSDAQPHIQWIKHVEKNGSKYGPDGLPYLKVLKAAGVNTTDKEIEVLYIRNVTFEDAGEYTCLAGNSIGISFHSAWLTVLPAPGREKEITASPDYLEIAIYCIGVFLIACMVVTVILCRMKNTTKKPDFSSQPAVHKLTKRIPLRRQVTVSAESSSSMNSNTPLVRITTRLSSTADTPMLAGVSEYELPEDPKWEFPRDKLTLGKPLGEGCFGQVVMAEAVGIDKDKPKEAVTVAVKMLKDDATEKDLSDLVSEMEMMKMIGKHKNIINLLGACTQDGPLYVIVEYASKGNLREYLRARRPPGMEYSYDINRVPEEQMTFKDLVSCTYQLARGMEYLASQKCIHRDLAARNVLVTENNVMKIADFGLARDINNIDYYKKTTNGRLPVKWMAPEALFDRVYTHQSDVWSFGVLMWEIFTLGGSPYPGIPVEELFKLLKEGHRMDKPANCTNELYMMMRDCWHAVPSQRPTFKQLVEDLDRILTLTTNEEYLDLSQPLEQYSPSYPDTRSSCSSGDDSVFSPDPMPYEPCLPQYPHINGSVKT

Row | Compound | inhibition [1] [%] | inhibition [2] [%] | inhibition [3] [%] | inhibition [4] [%] | inhibition [5] [%] | inhibition [6] [%] | inhibition [7] [%] | inhibition [8] [%] | inhibition [9] [%] | inhibition [10] [%] | inhibition [11] [%] | inhibition [12] [%] | inhibition [13] [%] | inhibition [14] [%] | inhibition [15] [%] | inhibition [16] [%] | inhibition [17] [%] | inhibition [18] [%] | inhibition [19] [%] | inhibition [20] [%]
1 | Cc1ccc(-c2cc3c(NC(=O)C4CC4)ncnc3o2)cc1 | 6.82 | 4.78 | 7.73 | 7.46 | 5.81 | 6.04 | 10.7 | 5.42 | 5.53 | 1.15 | 1.04 | 2.06 | 13.3 | 2.75 | 3.26 | 2.89 | 3.69 | 0.76 | -1.62 | 9.35
2 | Cc1cc(O)cc(C)c1/C=C/c1cncc(C(=O)OC(C)(C)C)c1 | 3.02 | 1.48 | 2.34 | 1.91 | 3.93 | 1.65 | 5.08 | 7.81 | 7.63 | 1.4 | 2.64 | 8.01 | 34 | 2.02 | 2.37 | 2.32 | 1.9 | -1.99 | -2.24 | 3.2
3 | CN1CCC(n2cnc(-c3ccc(F)cc3)c2-c2ccnc(NCCO)n2)CC1 | 7.14 | 2.72 | 3.24 | 3.14 | -2.05 | 3.73 | 6.49 | 7.57 | 5.67 | -1.01 | 0.38 | 5.33 | 2.78 | 1.32 | 3.27 | 1.5 | 5.56 | -2.58 | -4.71 | 3.69
4 | O=C(Nc1n[nH]c2nnc(-c3cccnc3)cc12)C1CC1 | 0.68 | -0.26 | -1.66 | -0.17 | -1.08 | -0.85 | -0.69 | 0.05 | 1.8 | 2.02 | -0.33 | 2.57 | 2.95 | 0.7 | 0.07 | -0.64 | 1.54 | 0.49 | 2.04 | -0.64
5 | NS(=O)(=O)c1ccc(N/N=C2\C(=O)Nc3ccc(C(=O)NCc4ccncc4)cc32)cc1 | 5.14 | 2.4 | 1.67 | 3.12 | 5.51 | 1.27 | 11.9 | 4.61 | 8.12 | -2.09 | 2.18 | 4.24 | 12.5 | 2.5 | 10.3 | 2.9 | 11.4 | 3.79 | 0.98 | 2.32
6 | CNC(=O)c1cncc(/C=C/c2ccccc2C)c1 | 4.88 | 2.38 | 1.6 | 4.11 | 3.14 | 2.42 | 4.95 | 6.04 | 4.39 | 0.55 | -0.62 | 5.41 | 9.23 | 1.31 | 0.49 | 1.85 | 1.3 | -2.2 | -3.23 | 3.13
7 | CNC(=O)c1ncccc1Nc1nc(Nc2cc3c(cc2OC)CCCN3C(=O)CN(C)C)nc2[nH]ccc12 | 80.1 | 44.3 | 80.6 | 9.89 | 3.03 | 6.69 | 6.99 | 7.55 | 4.61 | 2.18 | 0.76 | 1.73 | 7.26 | 0.02 | -0.67 | 3.6 | 4.13 | 1.41 | -1.39 | 4.43
8 | CS(=O)(=O)CCNCc1ccoc1-c1ccc2ncnc(Nc3ccc(OCc4ccccc4)cc3)c2c1 | 1.52 | 1.6 | 0.27 | -2.87 | 2.44 | -0.37 | 2.62 | 2.09 | 3.53 | 0.96 | 1.85 | 2.61 | 12.6 | 2.35 | -0.36 | 1.82 | 6.53 | -4.02 | 0.15 | 0.96
9 | CS(=O)(=O)Nc1ccc(-c2ccc3c(NC(=O)C4CC4)n[nH]c3c2)cc1 | 11.5 | 2.68 | 4.38 | 6.04 | 6.36 | 3.37 | 8.17 | 6.11 | 5.97 | -2.39 | 0.84 | 1.59 | 7.28 | 1.26 | 3.04 | -0.08 | 5.66 | 1.14 | -2.13 | 2.75
